Screening results deposited in PubChem by The Scripps Research Institute Molecular Screening Center.
Shown are actives, neighbours in structure and some others; about 4.5% of the full set was active somewhere.
ssDAF12 agonist = activates DAF-12 receptor from parasite S. stercoralis; HEK293 ssDAF-12/GRIP1 lit1-tk-luc reporter, luminescence; % of 3 µM dafachronic acid response; activation, % at 6.8 µM; 370,000 tested, 1% active; AID 652126;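 active = activation above the mean over all tested compounds plus 3 SD, cut at about 0.9% in these data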
DAX1 inh-1 = NR0B1 (DAX1) inhibition; 340,000 tested, 0.99% active; inhibition, % at 6.75 µM; HEK293 Gal4-DAX1 luciferase reporter, luminescence; P51843;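 active = inhibition above the mean over all tested compounds plus 3 SD, cut at about 4.2% in these data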;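 also: inhibition shows as a rise in luminescence from relieved DAX1 repression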
Target sequence (P51843 207-470 limits assumed): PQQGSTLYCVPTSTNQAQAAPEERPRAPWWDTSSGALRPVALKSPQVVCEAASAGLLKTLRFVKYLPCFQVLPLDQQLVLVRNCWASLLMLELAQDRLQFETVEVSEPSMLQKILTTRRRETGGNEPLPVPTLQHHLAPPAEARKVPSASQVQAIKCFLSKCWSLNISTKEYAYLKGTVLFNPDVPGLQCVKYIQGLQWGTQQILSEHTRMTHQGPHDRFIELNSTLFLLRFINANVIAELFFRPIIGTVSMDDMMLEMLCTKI
hcDAF12 agonist = activates DAF-12 receptor from parasite H. contortus; HEK293 hcDAF-12 lit1-tk-luc reporter, luminescence; 0% DMSO, 100% Δ7-dafachronic acid; activation, % at 6.8 µM; 370,000 tested, 1.4% active; AID 652067;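 active = activation above the mean of all tested compounds plus 3 SD, cut at about 5.5% in these data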
GAA850 FXN act = activators of GAA850 frataxin (FXN) promoter. HEK293 lucGAA850 FXN promoter luciferase reporter, 24 h; percent of 10 µM SAHA response. AID 540364. 360,000 tested, 0.56% active. activation, % at 6 µM;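 active = activation above the average of all compounds screened plus 3 SD, cutoff fixed separately per campaign, cut at about 7.5% in these data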
DAX1 inh-2 = blocks DAX1 repression of SF-1 activated StAR promoter. 370,000 tested, 1.1% active. inhibition, % at 6.8 µM. HEK293T StAR-luciferase reporter, SF-1/DAX-1 repression relief;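 active = inhibition above the mean over all tested compounds plus 3 SD, cut at about 3.6% in these data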;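 also: higher inhibition means more luminescence from relief of DAX-1 repression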
hgDAF-12 ag = activates the H. glycines DAF-12 receptor ligand-binding domain. HEK293 GAL4-hgDAF12 UAS-luciferase reporter, agonist luminescence; normalized to butyrate control. activation, % at 6.8 µM. 370,000 tested, 1.8% active;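 active = activation above a cutoff set at the mean of all screened compounds plus 3 SD, cut at about 10% in these data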
DAX1 inh confirm = confirmation of human DAX1 (NR0B1) inhibitors; 2,400 tested, 87% active; HEK293T StAR-promoter luciferase reporter, SF-1/DAX-1 repression; inhibition, % at 6.8 µM; shares compounds with DAX1 inh-2; AID 652134;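 active = inhibition above the average of every tested compound plus 3 SD, cut at about 3.8% in these data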;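 also: active compounds raise luminescence by relieving repression of the StAR reporter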
Target sequence (P51843 whole entry, looked up): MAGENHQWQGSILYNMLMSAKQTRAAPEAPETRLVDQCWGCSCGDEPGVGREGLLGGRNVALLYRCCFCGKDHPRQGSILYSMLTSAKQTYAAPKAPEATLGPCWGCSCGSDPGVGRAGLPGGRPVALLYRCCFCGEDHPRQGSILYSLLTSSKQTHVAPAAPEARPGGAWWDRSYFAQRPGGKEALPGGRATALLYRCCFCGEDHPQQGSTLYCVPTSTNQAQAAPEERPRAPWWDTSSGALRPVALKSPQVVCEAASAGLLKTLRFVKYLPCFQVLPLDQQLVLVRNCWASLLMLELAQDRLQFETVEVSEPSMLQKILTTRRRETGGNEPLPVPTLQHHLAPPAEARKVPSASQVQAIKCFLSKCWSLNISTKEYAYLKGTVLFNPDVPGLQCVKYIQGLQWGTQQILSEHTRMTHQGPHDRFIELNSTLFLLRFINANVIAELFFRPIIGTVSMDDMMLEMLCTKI
SF1 AF2mut Luc = counter-screen for DAX1 inhibitors: nonselective inhibitors with SF-1 AF2 mutant; AID 652136; HEK293 StAR-luciferase, luminescence; 2,400 tested, 78% active; shares compounds with DAX1 inh-2; inhibition, % at 6.8 µM;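 active = inhibition above the mean of all tested compounds plus 3 SD, cut at about 3% in these data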
Large screens that a line does not name were inactive (follow-up assays come after a bar, where shown).

CC(=NNc1ccc2ccccc2n1)c1ccccc1O	DAX1 inh-2 5.9 | DAX1 inh confirm inactive | SF1 AF2mut Luc inactive
Cc1ccc(C(=O)OCC(=O)N2CCNC2=O)c(C)c1	DAX1 inh-2 6.9 | DAX1 inh confirm 7.1 | SF1 AF2mut Luc 5.9
CCCc1cc(=O)[nH]c(SCCc2ccccc2)n1	none
NC(=O)CSc1nnnn1-c1cccc(Cl)c1	none
Cc1ccnc(NC(=O)c2ccc(C(=O)c3ccccc3)cc2)c1	DAX1 inh-2 9.1 | DAX1 inh confirm 11 | SF1 AF2mut Luc 3.2
Cc1ccnc(NC(=O)c2ccc(S(=O)(=O)N3CCCCCC3)cc2)c1	DAX1 inh-2 9.2 | DAX1 inh confirm 10 | SF1 AF2mut Luc 5.1
COc1ccc(Nc2nc(-c3cccs3)cs2)cc1	ssDAF12 agonist 3.8, hcDAF12 agonist 16, DAX1 inh-2 7.1, hgDAF-12 ag 18 (no result: DAX1 inh-1, GAA850 FXN act) | DAX1 inh confirm 19 | SF1 AF2mut Luc 11
CCCc1ccc2oc(C(=O)NCCCN3CCOCC3)c(C)c2c1	none
O=C(NCCc1ccccc1)OCc1cn(-c2ccccc2Cl)nn1	none (no result: DAX1 inh-1, GAA850 FXN act)
O=C(Nc1ccc(F)c(Cl)c1)c1cc(C2CCCCN2C(=O)C2CC2)on1 (stereo not given)	none (no result: DAX1 inh-1)
CCN1CCN(Cc2ccc(NC(=O)Nc3ccccc3Cl)cc2)CC1	DAX1 inh-1 4.6, DAX1 inh-2 5.4, hgDAF-12 ag 11 | DAX1 inh confirm 11 | SF1 AF2mut Luc 8.6
C/C(=N\NC(=O)c1nn(C)c(C)c1Br)c1ccc(NC(=O)C2CCCC2)cc1	DAX1 inh-2 8.9, hgDAF-12 ag 12 | DAX1 inh confirm inactive | SF1 AF2mut Luc inactive
O=C(Nc1c(C(=O)N2CCC(N3CCCCC3)CC2)oc2ccccc12)c1ccc(F)cc1	DAX1 inh-2 8.1 | DAX1 inh confirm 7.6 | SF1 AF2mut Luc inactive
CC(C)(c1ccccc1)c1ccc(OCc2ccc(C(=O)O)o2)cc1	DAX1 inh-2 11 | DAX1 inh confirm 5.3 | SF1 AF2mut Luc 4.9
COc1ccc(Cn2ccc3ccc(-c4ccc5ccn(Cc6ccccc6)c5c4)cc32)cc1	none (no result: DAX1 inh-1, GAA850 FXN act)
CCCc1ccc2oc(C(=O)NCc3nnc(C)o3)c(C)c2c1	hcDAF12 agonist 6.2, DAX1 inh-2 5.1, hgDAF-12 ag 12 | DAX1 inh confirm 7.3 | SF1 AF2mut Luc 5.1
CCC(CC)c1nnc(NC(=O)CN2C(=O)NC3(CCCC3)C2=O)s1	none
CC(C)(C)n1nnnc1C(c1cc2ccccc2o1)N1CCOCC1 (stereo not given)	none (no result: DAX1 inh-1, GAA850 FXN act)
CSc1ncc(C(=O)Nc2ccccc2C)c(C)n1	none
O=C(C1CCN(S(=O)(=O)c2ccc3[nH]c(=O)oc3c2)CC1)N1CCCN(Cc2ccccc2)CC1	none (no result: DAX1 inh-1, GAA850 FXN act)
Cc1ccnc(Nc2ccc(CCO)cc2)n1	DAX1 inh-2 4.8, hgDAF-12 ag 11 (no result: DAX1 inh-1, GAA850 FXN act) | DAX1 inh confirm 9.5 | SF1 AF2mut Luc 5.6
Cc1ccnc(NC(=O)CCNC(=O)c2ccc(Cl)cc2)c1	DAX1 inh-2 5.1, hgDAF-12 ag 11 | DAX1 inh confirm 14 | SF1 AF2mut Luc 7.0
O=S1(=O)CC(N2CCN(CC3CC3)CC2)CN1Cc1ccc(F)cc1 (stereo not given)	DAX1 inh-2 5.9 (no result: DAX1 inh-1, GAA850 FXN act) | DAX1 inh confirm inactive | SF1 AF2mut Luc inactive
CCC(=O)Nc1ccc(-c2ccc(N3CCC(C)CC3)nn2)cc1	none (no result: ssDAF12 agonist, hcDAF12 agonist, DAX1 inh-2, hgDAF-12 ag)
Cc1ccccc1/C=N/NC(=O)c1ccc(-n2cnnn2)cc1	none
Cc1csc(NC(=O)c2cc(C)on2)n1	DAX1 inh-2 7.0 | DAX1 inh confirm 6.8 | SF1 AF2mut Luc 5.9
Cc1ccc(NC(=O)N2CCCC2C(=O)NCc2ccc(Cl)cc2)cc1 (stereo not given)	none
COc1cccc(NC(=O)COC(=O)c2ccccc2F)c1	none
O=C1[C@@H](CCc2ccccc2)[C@@H]2c3cc4ccccc4cc3C=NN2[C@@H]2c3cc4ccccc4cc3C=NN12	none (no result: DAX1 inh-1, GAA850 FXN act)
Cc1ccc2nc(SCC(=O)N3CCCC3)[nH]c2c1	DAX1 inh-2 4.8 | DAX1 inh confirm 12 | SF1 AF2mut Luc 6.1
O=C(NNC(=S)Nc1ccccc1Cl)c1ccccc1Br	DAX1 inh-2 15, hgDAF-12 ag 11 | DAX1 inh confirm 12 | SF1 AF2mut Luc 6.1
COC(=O)c1cn(C(=O)c2cccc(Br)c2)c2ccccc12	none
CN(c1nc2ccccc2[nH]c1=O)C1CCCCC1	none
O=C(Nc1nccs1)c1csc([C@H]2C[C@H](O)[C@@H](CO)O2)n1	DAX1 inh-2 4.9 (no result: DAX1 inh-1) | DAX1 inh confirm 5.9 | SF1 AF2mut Luc 3.0
COc1ccc(C(=O)Nc2cccc(/C(C)=N\NC(=O)c3ccoc3C)c2)cc1OC	DAX1 inh-2 12, hgDAF-12 ag 13 | DAX1 inh confirm inactive | SF1 AF2mut Luc inactive
CC(C)CC(=O)N1CCc2cc(S(=O)(=O)N(C)Cc3ccco3)ccc21	none (no result: DAX1 inh-1, GAA850 FXN act)
Cc1cccc(/C=N/Nc2ccc3ccccc3n2)c1	none
O=C(NCCc1nc2ccccc2[nH]1)c1ccc(Br)o1	none
Cc1nc2ccc3nc(NC(=O)C4COc5ccccc5O4)sc3c2s1 (stereo not given)	none
CCOC(=O)c1c(C)[nH]c(C(=O)COC(=O)C2CC2)c1C	DAX1 inh-2 5.2 | DAX1 inh confirm inactive | SF1 AF2mut Luc inactive
Cn1cccc1C=NNC(=O)c1cc(-c2ccc(Cl)cc2)n[nH]1	none (no result: DAX1 inh-1, GAA850 FXN act)
Cc1ccc(-c2nc3ccc(Br)cn3c2Cc2ccsc2)cc1	ssDAF12 agonist 1.1, DAX1 inh-2 4.7, hgDAF-12 ag 21 (no result: DAX1 inh-1, GAA850 FXN act) | DAX1 inh confirm 8.6 | SF1 AF2mut Luc 5.8
CCN1CCN(c2ccc(NC(=O)c3cc4ccccc4cc3OC)cc2C)CC1	DAX1 inh-2 5.1, hgDAF-12 ag 11 | DAX1 inh confirm 7.0 | SF1 AF2mut Luc 3.1
O=S1(=O)c2c(cccc2N2CCSCC2)Oc2ccccc2CN1Cc1cn(Cc2cccc(F)c2)nn1	none (no result: DAX1 inh-1, GAA850 FXN act)
C=CCNc1nc(NCc2ccc(NC(C)=O)cc2)c2sc(-c3ccccc3)cc2n1	ssDAF12 agonist 2.0, DAX1 inh-2 6.4, hgDAF-12 ag 12 (no result: DAX1 inh-1) | DAX1 inh confirm 7.8 | SF1 AF2mut Luc 5.7
Cc1cc2oc(C(=O)Nc3nonc3C)c(C)c2cc1C	DAX1 inh-2 7.8 | DAX1 inh confirm 13 | SF1 AF2mut Luc 7.2
CCOC(=O)N1CCN(C(=O)C[C@H]2C[C@@]3(C(=O)OC)C(=C[C@H](C(C)(C)C)O[C@@H]3C)N(CCc3ccc(OC)c(OC)c3)C2=O)CC1	none (no result: DAX1 inh-1, GAA850 FXN act)
Cc1ccc(C(=O)NCC(=O)Nc2cc(C)ccn2)cc1	DAX1 inh-2 4.8 | DAX1 inh confirm 6.8 | SF1 AF2mut Luc 4.5
